Measured values published in the supplement of paper PMC7156485.
± gives the standard deviation of the averaged measurements.

How the values were obtained:
Conditions in all cases: concentration: 10 µM; 24 h
HCC1569 [1] = experiment: cell number relative to DMSO (% of DMSO); higher = more cells (less growth inhibition / toxicity)
How it was run: (§1)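 After 24 h at 37 °C with compounds at 10 µM, in triplicate, HCC1569 and TDF cells were fixed with 3.7% formaldehyde. Immunostaining used a rabbit anti-H1.0 antibody and an AlexaFluor 647 secondary, with DAPI, and six fields per well were imaged at ×10. H1.0 nuclear intensity or cell number is presented as percent of the plate control, from the median of replicates, with HCC1569 values smoothed for positional effects.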

TDF [2] = experiment: as above
How it was run: as §1

TDF [3] = experiment: H1.0 immunofluorescence intensity relative to DMSO (% of DMSO); higher = stronger H1.0 induction, active = 120 or more
How it was run: as §1

HCC1569 [4] = experiment: H1.0 immunofluorescence intensity relative to DMSO (% of DMSO); higher = stronger H1.0 induction, active = 140 or more
How it was run: as §1
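Throughout, for H1.0 immunofluorescence intensity relative to DMSO: TDF is a line of transformed human dermal fibroblasts of mesenchymal origin.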
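Throughout, for cell number relative to DMSO: TDF denotes transformed human dermal fibroblasts of mesenchymal origin.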

Structure (SMILES) | cell number (HCC1569 [1]) | cell number (TDF [2]) | H1.0 immunofluorescence intensity (TDF [3]) | H1.0 immunofluorescence intensity (HCC1569 [4])
CCCCCC(O)C=CC=CC=CC(O)CC=CCCCC(=O)O [8(R),15(S)-DIHETE all trans] | 102 | 107 | 91.4 (inactive) | 98.4 (inactive)
COC(=O)c1c(C)[nH]c(C)c1C(=O)c1ccccc1Cc1ccccc1 | 102 | 102 | 92.3 (inactive) | 129 (inactive)
COC1C(OC(=O)c2ccc(C)[nH]2)C(O)C(Oc2ccc3c(O)c(NC(=O)c4c[nH]c(C(=O)Nc5c(O)c6ccc(OC7OC(C)(C)C(OC)C(OC(=O)c8ccc(C)[nH]8)C7O)c(C)c6oc5=O)c4C)c(=O)oc3c2C)OC1(C)C (stereo unspecified) [Coumermycin A1] | 94.7 | 100 | 93.5 (inactive) | 101 (inactive)
CCC(Sc1nnc2c(n1)[nH]c1ccccc12)C(=O)N1c2ccccc2Sc2ccccc21 (stereo unspecified) | 96.4 | 96.3 | 103 (inactive) | 700 (active)
O=C([O-])c1cc2cc(Cc3cccnc3)ccc2o1.[Na+] [Furegrelate sodium] | 102 | 102 | 88.5 (inactive) | 93.7 (inactive)
COCCCOc1ccnc(CS(=O)c2nc3ccccc3[n-]2)c1C.[Na+] (stereo unspecified) | 101 | 90.9 | 103 (inactive) | 106 (inactive)
CCCCCC(=O)c1c(O)c(Cl)c(OC)c(Cl)c1O [1-(3,5-dichloro-2,6-dihydroxy-4-methoxyphenyl)-1-hexanone] | 93.6 | 90 | 101 (inactive) | 120 (inactive)
O=c1[nH]c2ccccc2n1CCCN1CCN(C(c2ccccc2)c2ccccc2)CC1 [Oxatomide] | 98.3 ± 2.3 | 105 ± 7.4 | 90.8 (inactive) | 101 (inactive)
Cc1cc2nc(NCCCO)n(CC(=O)c3cc(C(C)(C)C)c(O)c(C(C)(C)C)c3)c2cc1C | 67.9 | 78.5 | 97.1 (inactive) | 173 (active)
CN1C2CCC1CC(OC(=O)c1c[nH]c3ccccc13)C2 (stereo unspecified) [Tropisetron] | 102 | 92.9 | 101 (inactive) | 112 (inactive)
CCOC(=O)c1csc(Nc2ccc(Cl)cc2)n1 [ethyl 2-(4-chloroanilino)-1,3-thiazole-4-carboxylate] | 97 | 99.4 | 99.7 (inactive) | 113 (inactive)
O=c1c2ccccc2[nH]c(=S)n1CCN1CCC(=C(c2ccc(F)cc2)c2ccc(F)cc2)CC1 [Diacylglycerol Kinase Inhibitor II] | 105 ± 1.1 | 93.8 ± 1.5 | 93.9 (inactive) | 94.1 (inactive)
CCCCCC(O)C=CC1C(O)CC(O)C1CC=CCCCC(=O)O (stereo unspecified) [Dinoprost] | 100 | 106 | 93.2 (inactive) | 109 (inactive)
O=C1CC(c2ccc(O)cc2)Oc2cc(OC3OC(CO)C(O)C(O)C3O)cc(O)c21 (stereo unspecified) [Narigenin-7-O-glucoside] | 101 | 103 | 97.8 (inactive) | 86.5 (inactive)
CCCCCCCCCCCCCC(=O)O [Tetradecanoic acid] | 99.4 | 104 | 97.8 (inactive) | 102 (inactive)
N#CC(=Cc1c[nH]c2ccccc12)C(=O)c1ccc(O)c(O)c1 [Tyrphostin AG 808] | 93.1 | 100 | 86.2 (inactive) | 122 (inactive)
CN(C)CCOC(c1ccccc1)c1ccccc1.Cl [Diphenhydramine.HCl] | 106 | 103 | 100 (inactive) | 107 (inactive)
Cl.Fc1ccc(C(OCCCc2cnc[nH]2)c2ccc(F)cc2)cc1 | 99.8 | 108 | 88.3 (inactive) | 99.8 (inactive)
Cl.NCCNC(=O)c1ccc(Cl)cc1 [Ro 16-6491 hydrochloride] | 100 | 102 | 94.8 (inactive) | 107 (inactive)
CC(C=CC1=C(C)CCCC1(C)C)=CC=CC(C)=CC(=O)O [13-cis-retinoic acid] | 102 | 100 | 88.5 (inactive) | 123 (inactive)
CN(CCOc1ccc(CC2SC(=O)NC2=O)cc1)c1ccccn1.O=C(O)C=CC(=O)O (stereo unspecified) [Rosiglitazone maleate] | 103 | 113 | 92.5 (inactive) | 101 (inactive)
O=C(O)c1cc(N(Cc2ccccc2O)Cc2cc(O)ccc2O)ccc1O [Lavendustin A] | 105 | 89.4 | 108 (inactive) | 97.9 (inactive)
CCCCCCCCCCCCC(=O)N1CCCCC1CNC(=O)C(N)CCCCN.Cl.Cl (stereo unspecified) | 101 | 109 | 104 (inactive) | 100 (inactive)
O=C1Cc2c([nH]c3ccc(Br)cc23)-c2ccccc2N1 [Kenpaulone] | 73.4 | 97.7 | 89.8 (inactive) | 83.4 (inactive)
